The values below come from PubChem BioAssay (NCATS).

Inconclusive results are not listed. The source made the active and inactive calls. Calls follow the shape of the dose curve; as a rule, active = well fitted curve in the direction sought with a large enough effect; inconclusive = small, poorly fitted or top-dose-only effect, or another doubt; inactive = no such curve, though single readings can be large; an effect the other way counts as inactive or inconclusive.

The target in the first test is Protein phosphatase 1D (Homo sapiens) (UniProt O15297). Nature of the test: Rhodamine-PBP qHTS Assay for Modulators of WT P53-Induced Phosphatase 1 (WIP1) (AID 1347425). To be noted: recombinant WIP1, Rhodamine-PBP phosphate fluorescence, real-time; series mostly up to 57.5 µM. The procedure, abridged: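 WIP1 (5 nM final) was preincubated with compound for 1 hour at room temperature. It then dephosphorylated 10 uM VEPPL-pS-QETFS peptide in Tris-HCl pH 7.5 with 30 mM MgCl2. Released Pi was detected by 10 uM Rh-PBP fluorescence (ex 525/em 598 nm) read at 1-min intervals for 11 min, as delta f1 - f0.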
Sequence of Protein phosphatase 1D (Homo sapiens) (O15297 whole entry, looked up): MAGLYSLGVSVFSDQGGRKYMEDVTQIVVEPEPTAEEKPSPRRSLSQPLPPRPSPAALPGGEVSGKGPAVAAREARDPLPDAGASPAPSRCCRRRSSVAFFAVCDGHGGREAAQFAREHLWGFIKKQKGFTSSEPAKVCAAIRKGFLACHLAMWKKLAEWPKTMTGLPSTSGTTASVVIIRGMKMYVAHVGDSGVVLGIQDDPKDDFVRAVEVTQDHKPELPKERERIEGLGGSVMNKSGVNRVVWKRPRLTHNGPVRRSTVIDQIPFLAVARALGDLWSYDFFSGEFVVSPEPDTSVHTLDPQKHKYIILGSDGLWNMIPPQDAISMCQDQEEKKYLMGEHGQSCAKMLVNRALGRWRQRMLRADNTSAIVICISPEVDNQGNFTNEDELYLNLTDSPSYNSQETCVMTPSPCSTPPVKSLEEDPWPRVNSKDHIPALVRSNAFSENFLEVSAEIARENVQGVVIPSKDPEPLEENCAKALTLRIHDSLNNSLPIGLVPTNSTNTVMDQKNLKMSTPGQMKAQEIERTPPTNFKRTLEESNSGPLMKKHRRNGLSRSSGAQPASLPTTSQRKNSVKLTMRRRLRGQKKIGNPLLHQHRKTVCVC
In general terms: In qHTS, concentration-response curves come from the screen itself.
For `CC1(C)OC(=O)Nc2ccc(Br)cc21`, the result was inactive.
On the same count and under the same terms, the result for `CC(C)(C)c1ccc(C(=O)CCCCl)cc1` reads “inactive”; that for `COc1ccc2nc(SCc3ncc(C)c(OC)c3C)[nH]c2c1`, “inactive”; that for `Cc1cccc(N(C)C(=S)Oc2ccc3c(c2)C2CCC3C2)c1` (centres undefined), “inactive”.
On the same count and under the same terms, the result for `CCCCC(O)/C=C(C)/C=C/C=C/C(=O)N1CCCC1=O` (centres undefined) reads “inactive”; that for `O=C(C1CCCCC1)N1CC(=O)N2CCCc3ccccc3C2C1` (centres undefined), “inactive”; that for `CCO[C@H](Cc1ccc(OCCc2ccc(OS(C)(=O)=O)cc2)cc1)C(=O)O`, “inactive”.
As to `CC(NN)c1ccccc1` (centres undefined), the outcome was inactive.
Still for that read-out and setting: the result for `OC(CCCN1CCCCC1)(c1ccccc1)c1ccccc1` reads “inactive”; that for `O=C(c1ccccc1)c1ccccc1`, “inactive”; that for `CC[C@@H]([C@H](C)O)n1ncn(-c2ccc(N3CCN(c4ccc(OC[C@@H]5CO[C@@](Cn6cncn6)(c6ccc(F)cc6F)C5)cc4)CC3)cc2)c1=O`, “inactive”.
For the compound `O=C(c1cc(O)c(O)c(O)c1)c1ccc(O)c(O)c1O`, the outcome was inactive.
The same measure, in the same setting: the result for `COc1cc(C(=O)NC2CCCNC2)cc(OC)c1OC` (centres undefined) reads “inactive”; that for `CNC(=O)c1c(I)c(NC(C)=O)c(I)c(C(=O)O)c1I`, “inactive”; that for `CC(Oc1c(Cl)cccc1Cl)C1=NCCN1` (centres undefined), “inactive”.
The same measure, in the same setting: the result for `CN(C(=O)C(Cl)Cl)c1ccc(OC(=O)c2ccco2)cc1` reads “inactive”.
The same measure, in the same setting: the result for `CCN1CCCC1CN` (centres undefined) reads “inactive”; that for `CCOC(=O)C(O)c1ccccc1` (centres undefined), “inactive”; that for `CCOC(=O)C(=O)CCCCCCl`, “inactive”.
As for `CCCCCCCCCCCCCCCCCCN(C)C`, the result was inactive.
Still for that read-out and setting: to `C#CC(C)(CC)OC(=O)c1ccccc1C(=O)O` (centres undefined) belongs “inactive”.
Same read-out and setting: to `O=C(O)CNC(=O)CNC(=O)CNC(=O)CSC(=O)c1ccccc1` belongs “inactive”.
Same read-out and setting: the result for `Oc1cccc2[nH]ccc12` reads “inactive”.
As to `Cc1cnc(NS(=O)(=O)c2ccc(N)cc2)nc1`, the outcome was inactive.
On the same count and under the same terms, to `Nc1ccc2c(c1)CN1C(=O)c3ccccc3C1=N2` belongs “inactive”.
On the same count and under the same terms, to `COC(=O)c1cc(Cl)c(NC(C)=O)cc1OC` belongs “inactive”.
Same read-out and setting: the result for `CCOC(=O)C(=O)CCc1ccccc1` reads “inactive”; that for `CN1C(=O)CC(C)(c2ccccc2)C1=O` (centres undefined), “inactive”; that for `CN(C)CCOC1=Cc2ccccc2Sc2ccc(Cl)cc21`, “inactive”.
In the case of `O=C1CC2(CCCC2)CC(=O)N1`, the result was inactive.
The same measure, in the same setting: to `CCN(CC)C(=O)C1CN2CCc3cc(OC)c(OC)cc3C2CC1OC(C)=O` (centres undefined) belongs “inactive”; to `O=c1[nH]c(=O)n([C@H]2O[C@H](CO)[C@@H](O)[C@@H]2O)cc1/C=C\Br`, “inactive”.
On the same count and under the same terms, the result for `COC(=O)c1cc(S(N)(=O)=O)ccc1OC` reads “inactive”; that for `COC(=O)c1c(Cl)c(Cl)c(C(=O)OC)c(Cl)c1Cl`, “inactive”.
As to `C1=CC2C3C=CC(C3)C2C1` (centres undefined), the outcome was inactive.
The same measure, in the same setting: to `CC(CC(C#N)(c1ccccc1)C(C)C)N(C)C` (centres undefined) belongs “inactive”.
Same read-out and setting: the result for `CC(=O)OCC(=O)Nc1cc(C#N)cc(NC(=O)COC(C)=O)c1Cl` reads “inactive”.

System in the next test: not listed separately
Nature of the test: Primary qHTS for inhibitors of La Crosse Virus (LACV) - induced cell death in SH-SY5Y cells (AID 1508616).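 Also: top concentration of the series differs between compounds; higher means more rescue of cells from virus-induced death.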 To be noted: SH-SY5Y LACV cytopathicity rescue, ATP luminescence, 6 d; series mostly up to 4.29 µM. In short, it runs like this: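 Screening measures cell viability in LACV-infected SH-SY5Y cultures. Compound was added before virus (0.01 MOI), and ATP was detected by luminescence 6 days later.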
In the case of `CC1(C)OC(=O)Nc2ccc(Br)cc21`, the result was inactive.
Still for that read-out and setting: the result for `CC(C)(C)c1ccc(C(=O)CCCCl)cc1` reads “inactive”.
For `COc1ccc2nc(SCc3ncc(C)c(OC)c3C)[nH]c2c1`, the outcome was inactive.
Same read-out and setting: to `Cc1cccc(N(C)C(=S)Oc2ccc3c(c2)C2CCC3C2)c1` (centres undefined) belongs “inactive”.
`CCCCC(O)/C=C(C)/C=C/C=C/C(=O)N1CCCC1=O` (centres undefined): the call was inactive.
Turning to `O=C(C1CCCCC1)N1CC(=O)N2CCCc3ccccc3C2C1` (centres undefined), the result was inactive.
Still for that read-out and setting: to `CCO[C@H](Cc1ccc(OCCc2ccc(OS(C)(=O)=O)cc2)cc1)C(=O)O` belongs “inactive”; to `CC(NN)c1ccccc1` (centres undefined), “inactive”; to `OC(CCCN1CCCCC1)(c1ccccc1)c1ccccc1`, “inactive”.
Turning to `O=C(c1ccccc1)c1ccccc1`, the call was inactive.
Take `CC[C@@H]([C@H](C)O)n1ncn(-c2ccc(N3CCN(c4ccc(OC[C@@H]5CO[C@@](Cn6cncn6)(c6ccc(F)cc6F)C5)cc4)CC3)cc2)c1=O`: the compound was classed as inactive.
As for `O=C(c1cc(O)c(O)c(O)c1)c1ccc(O)c(O)c1O`, the compound was called inactive.
On the same count and under the same terms, the result for `COc1cc(C(=O)NC2CCCNC2)cc(OC)c1OC` (centres undefined) reads “inactive”; that for `CNC(=O)c1c(I)c(NC(C)=O)c(I)c(C(=O)O)c1I`, “inactive”; that for `CC(Oc1c(Cl)cccc1Cl)C1=NCCN1` (centres undefined), “inactive”.
The same measure, in the same setting: the result for `CN(C(=O)C(Cl)Cl)c1ccc(OC(=O)c2ccco2)cc1` reads “inactive”; that for `CCN1CCCC1CN` (centres undefined), “inactive”.
On the same count and under the same terms, to `CCOC(=O)C(O)c1ccccc1` (centres undefined) belongs “inactive”.
Regarding `CCOC(=O)C(=O)CCCCCCl`, the result was inactive.
On the same count and under the same terms, to `CCCCCCCCCCCCCCCCCCN(C)C` belongs “inactive”.
On the same count and under the same terms, the result for `C#CC(C)(CC)OC(=O)c1ccccc1C(=O)O` (centres undefined) reads “inactive”; that for `O=C(O)CNC(=O)CNC(=O)CNC(=O)CSC(=O)c1ccccc1`, “inactive”; that for `Oc1cccc2[nH]ccc12`, “inactive”.
Same read-out and setting: the result for `Cc1cnc(NS(=O)(=O)c2ccc(N)cc2)nc1` reads “inactive”; that for `Nc1ccc2c(c1)CN1C(=O)c3ccccc3C1=N2`, “inactive”; that for `COC(=O)c1cc(Cl)c(NC(C)=O)cc1OC`, “inactive”.
For the compound `CCOC(=O)C(=O)CCc1ccccc1`, the compound was called inactive.
On the same count and under the same terms, the result for `CN1C(=O)CC(C)(c2ccccc2)C1=O` (centres undefined) reads “inactive”; that for `CN(C)CCOC1=Cc2ccccc2Sc2ccc(Cl)cc21`, “inactive”; that for `O=C1CC2(CCCC2)CC(=O)N1`, “inactive”.
On the same count and under the same terms, to `CCN(CC)C(=O)C1CN2CCc3cc(OC)c(OC)cc3C2CC1OC(C)=O` (centres undefined) belongs “inactive”.
The same measure, in the same setting: to `O=c1[nH]c(=O)n([C@H]2O[C@H](CO)[C@@H](O)[C@@H]2O)cc1/C=C\Br` belongs “inactive”; to `COC(=O)c1cc(S(N)(=O)=O)ccc1OC`, “inactive”; to `COC(=O)c1c(Cl)c(Cl)c(C(=O)OC)c(Cl)c1Cl`, “inactive”.
For `C1=CC2C3C=CC(C3)C2C1` (centres undefined), the outcome was inactive.
Still for that read-out and setting: the result for `CC(CC(C#N)(c1ccccc1)C(C)C)N(C)C` (centres undefined) reads “inactive”; that for `CC(=O)OCC(=O)Nc1cc(C#N)cc(NC(=O)COC(C)=O)c1Cl`, “inactive”.
